Source: the supplement of paper PMC10849652
Targets with a hit are over-represented here; the source holds about 7,900 in all. About 0.6% of all pairs of compound and target were hits.

How the values were obtained:
Assay in all cases: log2 fold change, soluble protein after heating vs DMSO (PISA); higher = thermal stabilisation; K562 cells, 10 uM, 30 min; active = over 0.2 and 3.5 SD of the protein, either way, in both replicates (recomputed)
[1] = compound: CS(=O)(=O)c1ccc(-c2cnc(N)c(C(=O)Nc3ccccc3)n2)cc1
How it was run: (§1)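 Values are thermal stability changes relative to control samples and are taken from duplicates. They are stated as log2 fold changes. Before quantification by TMTpro 16plex LC-MS/MS with equalised channel sums, K562 cells at 2×10^6 cells/mL were treated with 10 μM compound for 30 min, heated in aliquots for 3 min across 48°C-58°C, pooled, extracted in PBS with 0.5% NP-40 at 4°C, and centrifuged at 21,000xg for 90 min to give the soluble supernatant.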

crizotinib = compound: C[C@@H](Oc1cc(-c2cnn(C3CCNCC3)c2)cnc1N)c1c(Cl)ccc(F)c1Cl [crizotinib]
How it was run: as §1

[2] = compound: C[C@@H]1COCCN1C2=NC(=NC(=C2)C3(CC3)S(=O)(=O)C)C4=C5C=CNC5=CC=C4
How it was run: as §1

[3] = compound: C[C@H](C1=CC=C(C=C1)C(=O)NC2=C3C=CNC3=NC=C2)N
How it was run: as §1

duvelisib = compound: C[C@H](Nc1ncnc2nc[nH]c12)c1cc2cccc(Cl)c2c(=O)n1-c1ccccc1 [duvelisib]
How it was run: as §1

gandotinib = compound: Cc1cc(Nc2cc(CN3CCOCC3)c3nc(C)c(Cc4ccc(Cl)cc4F)n3n2)n[nH]1 [gandotinib]
How it was run: as §1

tozasertib = compound: Cc1cc(Nc2cc(N3CCN(C)CC3)nc(Sc3ccc(NC(=O)C4CC4)cc3)n2)n[nH]1 [tozasertib]
How it was run: as §1

[4] = compound: Cc1cc(SCc2sc(-c3ccc(C(F)(F)F)cc3)nc2C)ccc1OCC(=O)O
How it was run: as §1

doramapimod = compound: Cc1ccc(-n2nc(C(C)(C)C)cc2NC(=O)Nc2ccc(OCCN3CCOCC3)c3ccccc23)cc1 [doramapimod]
How it was run: as §1

ispinesib = compound: Cc1ccc(C(=O)N(CCCN)[C@@H](c2nc3cc(Cl)ccc3c(=O)n2Cc2ccccc2)C(C)C)cc1 [ispinesib]
How it was run: as §1

Measured: log2 fold change

SRSF6 (UniProt Q13247)
inactive: [1] -0.021 | crizotinib -0.09 | [2] -0.195 | [3] 0.03 | duvelisib -0.085 | gandotinib -0.043 | tozasertib -0.08 | [4] 0.059 | doramapimod -0.047

TFR2 (UniProt Q9UP52)
inactive: [1] 0.068 | crizotinib -0.182 | [2] -0.001 | [3] -0.016 | duvelisib 0.032 | gandotinib 0.03 | tozasertib -0.023 | [4] -0.038 | doramapimod -0.019 | ispinesib -0.097

SPINDOC (UniProt Q9BUA3)
inactive: [1] 0.09 | crizotinib 0.104 | [2] -0.059 | [3] -0.074 | duvelisib -0.296 | gandotinib -0.001 | tozasertib 0.14 | [4] 0.053 | doramapimod 0.097 | ispinesib -0.008

TBK1 (UniProt Q9UHD2)
inactive: [1] -0.027 | [2] -0.021 | [3] 0.043 | duvelisib 0.082 | gandotinib 0.237 | tozasertib 0.129 | [4] 0.175 | doramapimod 0.013 | ispinesib -0.18
active: crizotinib 0.489

SLC6A6 (UniProt P31641)
inactive: [1] 0.021 | crizotinib 0.04 | [2] -0.026 | [3] -0.021 | duvelisib 0.06 | gandotinib -0.049 | tozasertib -0.091 | [4] -0.042 | doramapimod -0.063 | ispinesib -0.028

STXBP2 isoform 3 (UniProt Q15833)
inactive: [1] 0.049 | crizotinib -0.301 | [2] 0.022 | [3] 0.039 | duvelisib 0.019 | gandotinib -0.03 | tozasertib 0.03 | [4] 0.17 | doramapimod 0.152 | ispinesib -0.306

SNX6 (UniProt Q9UNH7)
inactive: [1] -0.169 | crizotinib -0.323 | [2] -0.014 | [3] -0.033 | duvelisib -0.277 | tozasertib -0.118 | [4] 0.061 | doramapimod -0.036 | ispinesib -0.281
active: gandotinib -0.5

SLC7A6 (UniProt Q92536)
inactive: [1] -0.011 | crizotinib 0.065 | [2] -0.173 | [3] -0.149 | duvelisib 0.116 | gandotinib -0.114 | tozasertib -0.006 | [4] -0.041 | doramapimod 0.001 | ispinesib 0.17

TGFBR1 isoform 2 (UniProt P36897)
active: [1] 0.254
inactive: crizotinib 0.133 | [2] -0.031 | [3] 0.024 | duvelisib -0.019 | gandotinib 0.101 | tozasertib 0.026 | [4] 0.014 | doramapimod -0.005 | ispinesib -0.156

SNX11 (UniProt Q9Y5W9)
active: crizotinib -0.76 | duvelisib -0.486 | ispinesib -0.536
inactive: [1] -0.062 | [2] -0.021 | [3] 0.012 | gandotinib -0.378 | tozasertib -0.001 | [4] 0.14 | doramapimod -0.017

SLC44A2 isoform 2 (UniProt Q8IWA5)
UniProt Q8IWA5, sequence (Q8IWA5 whole entry, looked up): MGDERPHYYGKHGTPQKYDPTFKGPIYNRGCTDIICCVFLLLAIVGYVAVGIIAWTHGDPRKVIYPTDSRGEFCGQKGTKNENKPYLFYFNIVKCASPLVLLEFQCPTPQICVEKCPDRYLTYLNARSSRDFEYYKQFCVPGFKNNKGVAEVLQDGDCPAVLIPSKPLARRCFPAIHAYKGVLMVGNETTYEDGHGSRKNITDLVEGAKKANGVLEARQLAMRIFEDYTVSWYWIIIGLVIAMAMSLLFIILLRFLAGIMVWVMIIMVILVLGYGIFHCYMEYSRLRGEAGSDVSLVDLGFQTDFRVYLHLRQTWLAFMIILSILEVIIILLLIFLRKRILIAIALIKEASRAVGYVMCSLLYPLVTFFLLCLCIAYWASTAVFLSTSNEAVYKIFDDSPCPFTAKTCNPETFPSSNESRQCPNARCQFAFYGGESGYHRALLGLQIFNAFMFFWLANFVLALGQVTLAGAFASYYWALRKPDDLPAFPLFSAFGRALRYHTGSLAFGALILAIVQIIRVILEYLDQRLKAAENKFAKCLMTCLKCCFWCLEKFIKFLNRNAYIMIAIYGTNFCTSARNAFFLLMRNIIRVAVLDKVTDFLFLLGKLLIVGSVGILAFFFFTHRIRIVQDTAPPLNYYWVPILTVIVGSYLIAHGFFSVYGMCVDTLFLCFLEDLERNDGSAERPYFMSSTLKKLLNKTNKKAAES
inactive: [1] 0.019 | crizotinib 0.113 | [2] 0.026 | [3] -0.123 | duvelisib 0.154 | gandotinib -0.017 | tozasertib -0.022 | [4] -0.046 | doramapimod 0.055 | ispinesib 0.069

SRSF3 (UniProt P84103)
UniProt P84103, sequence (P84103 whole entry, looked up): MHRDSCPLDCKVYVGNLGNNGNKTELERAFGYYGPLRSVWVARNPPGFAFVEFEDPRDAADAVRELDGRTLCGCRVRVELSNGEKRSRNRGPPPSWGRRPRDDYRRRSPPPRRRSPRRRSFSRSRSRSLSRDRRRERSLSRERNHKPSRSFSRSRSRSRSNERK
inactive: [1] -0.081 | crizotinib 0.061 | [2] -0.27 | [3] 0.128 | duvelisib -0.081 | gandotinib 0.247 | tozasertib -0.027 | [4] -0.024 | doramapimod -0.019 | ispinesib -0.095

SMAP2 (UniProt Q8WU79)
UniProt Q8WU79, sequence (Q8WU79 whole entry, looked up): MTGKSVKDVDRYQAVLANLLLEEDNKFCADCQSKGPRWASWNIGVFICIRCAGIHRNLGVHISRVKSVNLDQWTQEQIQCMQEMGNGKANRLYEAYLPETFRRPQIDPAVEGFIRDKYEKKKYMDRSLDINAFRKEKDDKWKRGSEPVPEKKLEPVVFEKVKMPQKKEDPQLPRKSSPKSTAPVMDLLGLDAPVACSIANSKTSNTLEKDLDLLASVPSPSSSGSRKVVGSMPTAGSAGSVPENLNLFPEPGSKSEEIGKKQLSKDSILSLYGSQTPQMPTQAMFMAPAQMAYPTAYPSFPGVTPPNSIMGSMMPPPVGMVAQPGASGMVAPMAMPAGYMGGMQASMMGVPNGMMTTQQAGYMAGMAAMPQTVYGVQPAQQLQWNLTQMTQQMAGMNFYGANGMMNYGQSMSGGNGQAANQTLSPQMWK
inactive: [1] 0.04 | crizotinib 0.097 | [2] 0.015 | [3] 0.04 | duvelisib 0.02 | gandotinib -0.011 | tozasertib 0.058 | [4] 0.096 | doramapimod -0.047 | ispinesib -0.006

TBRG4 (UniProt Q969Z0)
inactive: [1] -0.041 | [2] 0.137 | [3] -0.005 | duvelisib 0.066 | gandotinib -0.364 | tozasertib 0.04 | [4] 0.174 | doramapimod -0.081 | ispinesib -0.254
active: crizotinib -0.676

STX7 (UniProt O15400)
active: ispinesib -0.246
inactive: [1] 0 | crizotinib -0.187 | [2] 0.015 | [3] -0.042 | duvelisib -0.023 | gandotinib -0.18 | tozasertib -0.021 | [4] -0.055 | doramapimod 0.04

TLK2 isoform 2 (UniProt Q86UE8)
inactive: [1] -0.063 | crizotinib -0.031 | [2] 0.139 | [3] -0.095 | duvelisib -0.007 | gandotinib 0.165 | tozasertib -0.047 | [4] -0.07 | doramapimod -0.042 | ispinesib 0.019

SLC30A10 (UniProt Q6XR72)
UniProt Q6XR72, sequence (Q6XR72 whole entry, looked up): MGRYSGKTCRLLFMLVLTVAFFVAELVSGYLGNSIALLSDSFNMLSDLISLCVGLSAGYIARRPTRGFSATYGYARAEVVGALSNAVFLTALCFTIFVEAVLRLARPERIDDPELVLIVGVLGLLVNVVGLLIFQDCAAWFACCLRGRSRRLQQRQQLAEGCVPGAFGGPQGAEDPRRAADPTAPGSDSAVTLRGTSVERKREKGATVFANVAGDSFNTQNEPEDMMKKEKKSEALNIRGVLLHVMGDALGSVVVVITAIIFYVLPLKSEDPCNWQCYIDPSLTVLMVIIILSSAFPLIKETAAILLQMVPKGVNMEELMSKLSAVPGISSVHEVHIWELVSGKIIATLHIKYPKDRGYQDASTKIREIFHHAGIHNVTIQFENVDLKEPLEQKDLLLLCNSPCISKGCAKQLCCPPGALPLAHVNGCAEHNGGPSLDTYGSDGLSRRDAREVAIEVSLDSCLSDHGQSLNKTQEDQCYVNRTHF
inactive: [1] 0.11 | crizotinib 0.192 | [2] 0.178 | [3] -0.001 | duvelisib 0.079 | gandotinib -0.078 | tozasertib -0.062 | [4] -0.046 | doramapimod 0.035 | ispinesib 0.077

SRSF2 (UniProt Q01130)
inactive: [1] 0.005 | crizotinib 0.023 | [2] -0.107 | [3] 0.006 | duvelisib 0.013 | gandotinib 0.092 | tozasertib -0.037 | [4] -0.006 | doramapimod -0.033 | ispinesib -0.036

SMCHD1 (UniProt A6NHR9)
UniProt A6NHR9, sequence (A6NHR9 whole entry, looked up): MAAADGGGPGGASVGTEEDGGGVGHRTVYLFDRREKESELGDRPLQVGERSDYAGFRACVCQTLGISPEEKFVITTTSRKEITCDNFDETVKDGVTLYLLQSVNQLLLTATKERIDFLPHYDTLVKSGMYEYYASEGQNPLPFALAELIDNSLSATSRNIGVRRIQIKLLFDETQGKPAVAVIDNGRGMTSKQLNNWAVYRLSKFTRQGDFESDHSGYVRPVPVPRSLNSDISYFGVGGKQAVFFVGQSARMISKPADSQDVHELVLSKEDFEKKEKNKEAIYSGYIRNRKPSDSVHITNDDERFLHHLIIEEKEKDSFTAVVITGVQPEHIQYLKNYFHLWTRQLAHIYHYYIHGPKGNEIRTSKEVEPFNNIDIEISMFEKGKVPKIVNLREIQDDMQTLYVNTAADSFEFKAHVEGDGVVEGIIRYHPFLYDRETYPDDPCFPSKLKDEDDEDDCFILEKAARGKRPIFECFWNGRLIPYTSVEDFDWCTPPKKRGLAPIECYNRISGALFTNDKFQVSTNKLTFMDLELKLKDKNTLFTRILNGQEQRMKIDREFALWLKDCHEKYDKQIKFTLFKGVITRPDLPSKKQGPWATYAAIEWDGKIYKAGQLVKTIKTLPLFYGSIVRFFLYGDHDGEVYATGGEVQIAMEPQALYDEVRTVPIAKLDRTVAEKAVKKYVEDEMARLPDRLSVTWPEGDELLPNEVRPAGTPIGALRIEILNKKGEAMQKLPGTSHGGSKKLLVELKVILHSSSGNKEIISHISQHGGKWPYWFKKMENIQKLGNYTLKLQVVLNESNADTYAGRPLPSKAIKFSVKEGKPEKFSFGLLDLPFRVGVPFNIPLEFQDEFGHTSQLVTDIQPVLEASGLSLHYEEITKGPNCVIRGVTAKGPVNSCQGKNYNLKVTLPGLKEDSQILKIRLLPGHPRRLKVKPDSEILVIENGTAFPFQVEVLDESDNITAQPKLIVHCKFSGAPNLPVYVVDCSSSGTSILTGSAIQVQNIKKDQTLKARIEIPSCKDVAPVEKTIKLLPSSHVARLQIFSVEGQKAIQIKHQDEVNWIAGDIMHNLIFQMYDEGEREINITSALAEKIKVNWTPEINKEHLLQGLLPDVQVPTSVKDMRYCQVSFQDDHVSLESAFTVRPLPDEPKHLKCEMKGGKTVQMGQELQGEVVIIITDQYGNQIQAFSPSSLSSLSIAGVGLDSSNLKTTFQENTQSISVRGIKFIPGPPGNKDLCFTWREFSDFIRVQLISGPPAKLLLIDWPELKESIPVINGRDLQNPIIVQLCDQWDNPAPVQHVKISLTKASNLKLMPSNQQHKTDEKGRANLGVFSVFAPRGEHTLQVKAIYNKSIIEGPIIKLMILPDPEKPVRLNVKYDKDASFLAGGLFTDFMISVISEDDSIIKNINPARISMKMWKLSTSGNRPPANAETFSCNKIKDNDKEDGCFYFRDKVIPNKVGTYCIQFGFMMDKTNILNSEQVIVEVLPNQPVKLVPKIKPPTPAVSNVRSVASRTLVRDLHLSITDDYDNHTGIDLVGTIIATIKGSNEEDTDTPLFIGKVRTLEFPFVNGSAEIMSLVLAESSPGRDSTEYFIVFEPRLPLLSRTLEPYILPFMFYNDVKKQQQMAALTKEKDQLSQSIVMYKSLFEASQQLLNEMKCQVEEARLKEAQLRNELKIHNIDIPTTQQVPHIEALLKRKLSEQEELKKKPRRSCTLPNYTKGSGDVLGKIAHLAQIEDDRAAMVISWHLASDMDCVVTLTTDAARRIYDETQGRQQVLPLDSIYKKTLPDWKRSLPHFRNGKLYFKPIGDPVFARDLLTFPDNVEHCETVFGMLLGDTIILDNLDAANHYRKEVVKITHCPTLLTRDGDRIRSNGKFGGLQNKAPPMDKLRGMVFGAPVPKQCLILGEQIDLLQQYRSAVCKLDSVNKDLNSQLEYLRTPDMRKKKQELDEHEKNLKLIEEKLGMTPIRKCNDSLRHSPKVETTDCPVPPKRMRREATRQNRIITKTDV
inactive: [1] -0.019 | crizotinib -0.065 | [2] -0.041 | [3] -0.104 | duvelisib 0 | gandotinib 0.064 | tozasertib 0.007 | [4] 0.104 | doramapimod 0.059 | ispinesib -0.149

TIMM10 (UniProt P62072)
inactive: [1] -0.035 | crizotinib 0.051 | [2] 0.099 | [3] -0.006 | duvelisib 0.105 | gandotinib 0.052 | tozasertib 0.053 | [4] 0.027 | doramapimod 0.021 | ispinesib 0.103

SLC4A2 (UniProt P04920)
inactive: [1] 0.114 | crizotinib -0.053 | [2] 0.013 | [3] 0.126 | duvelisib -0.015 | gandotinib -0.075 | tozasertib -0.069 | [4] -0.058 | doramapimod 0.07 | ispinesib -0.099

STAT5A (UniProt P42229)
inactive: [1] 0.02 | crizotinib -0.002 | [2] 0.08 | [3] -0.036 | duvelisib 0.019 | gandotinib -0.033 | tozasertib 0.119 | [4] 0.14 | doramapimod -0.047 | ispinesib 0.275

SLC25A38 (UniProt Q96DW6)
inactive: [1] 0.146 | crizotinib 0.105 | [2] 0.045 | [3] 0.002 | duvelisib 0.088 | gandotinib -0.035 | tozasertib -0.003 | [4] -0.058 | doramapimod 0.001 | ispinesib 0

SRPRA (UniProt P08240)
inactive: [1] 0.066 | crizotinib 0.036 | [2] 0.061 | [3] 0.01 | duvelisib 0.036 | gandotinib -0.042 | tozasertib -0.009 | [4] 0.063 | doramapimod -0.044 | ispinesib 0.045

SOAT1 (UniProt P35610)
UniProt P35610, sequence (P35610 whole entry, looked up): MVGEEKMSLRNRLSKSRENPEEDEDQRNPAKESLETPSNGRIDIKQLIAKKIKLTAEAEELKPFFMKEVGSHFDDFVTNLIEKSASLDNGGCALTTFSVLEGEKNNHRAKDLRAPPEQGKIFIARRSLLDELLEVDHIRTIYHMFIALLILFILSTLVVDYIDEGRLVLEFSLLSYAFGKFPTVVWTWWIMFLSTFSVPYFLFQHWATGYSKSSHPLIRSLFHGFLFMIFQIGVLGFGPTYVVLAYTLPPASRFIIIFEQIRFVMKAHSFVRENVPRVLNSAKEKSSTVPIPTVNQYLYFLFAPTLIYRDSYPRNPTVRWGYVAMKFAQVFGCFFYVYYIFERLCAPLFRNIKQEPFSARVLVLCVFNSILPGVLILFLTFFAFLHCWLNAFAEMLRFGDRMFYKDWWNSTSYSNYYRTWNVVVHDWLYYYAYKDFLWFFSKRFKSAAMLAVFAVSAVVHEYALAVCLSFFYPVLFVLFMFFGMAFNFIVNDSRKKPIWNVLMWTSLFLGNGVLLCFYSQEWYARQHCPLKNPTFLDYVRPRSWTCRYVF
active: doramapimod 0.448
inactive: [1] 0.066 | crizotinib 0.139 | [2] 0.094 | [3] -0.018 | duvelisib 0.069 | gandotinib 0.079 | tozasertib -0.021 | [4] -0.026 | ispinesib 0.158

SUGP1 (UniProt Q8IWZ8)
inactive: [1] 0.021 | crizotinib -0.001 | [2] 0.015 | [3] -0.064 | duvelisib -0.024 | gandotinib -0.077 | tozasertib 0.042 | [4] 0.09 | doramapimod -0.033 | ispinesib 0.019

SPR (UniProt P35270)
inactive: [1] -0.006 | crizotinib 0.125 | [2] 0.058 | [3] -0.059 | duvelisib 0.109 | gandotinib 0.288 | tozasertib 0.154 | [4] -0.025 | doramapimod -0.05 | ispinesib -0.103

SRSF4 (UniProt Q08170)
inactive: [1] -0.055 | crizotinib 0.011 | [2] -0.248 | [3] 0 | duvelisib -0.064 | gandotinib 0.077 | tozasertib 0.071 | [4] 0.031 | doramapimod 0.073 | ispinesib -0.021

SLC9A6 isoform 2 (UniProt Q92581)
UniProt Q92581, sequence (Q92581 whole entry, looked up): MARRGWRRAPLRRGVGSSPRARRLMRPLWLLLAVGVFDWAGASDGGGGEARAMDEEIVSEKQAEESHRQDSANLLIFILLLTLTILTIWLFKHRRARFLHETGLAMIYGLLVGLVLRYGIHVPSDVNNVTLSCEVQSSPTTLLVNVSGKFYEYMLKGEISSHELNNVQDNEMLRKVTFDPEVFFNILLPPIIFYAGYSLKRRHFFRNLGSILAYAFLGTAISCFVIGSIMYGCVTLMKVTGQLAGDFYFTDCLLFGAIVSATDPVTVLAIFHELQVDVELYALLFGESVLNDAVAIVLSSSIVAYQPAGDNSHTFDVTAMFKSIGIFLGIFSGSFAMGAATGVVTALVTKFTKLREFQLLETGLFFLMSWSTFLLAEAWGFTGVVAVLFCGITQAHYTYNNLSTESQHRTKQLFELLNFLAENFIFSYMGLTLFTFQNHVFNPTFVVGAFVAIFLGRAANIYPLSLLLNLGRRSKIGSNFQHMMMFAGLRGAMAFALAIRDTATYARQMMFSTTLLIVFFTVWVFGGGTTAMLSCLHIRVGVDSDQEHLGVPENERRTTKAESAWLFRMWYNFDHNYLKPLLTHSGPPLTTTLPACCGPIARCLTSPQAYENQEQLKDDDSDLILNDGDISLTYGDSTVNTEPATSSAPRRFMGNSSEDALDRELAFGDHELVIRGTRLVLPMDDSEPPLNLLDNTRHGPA
inactive: [1] 0.028 | crizotinib 0.048 | [2] 0.022 | [3] -0.005 | duvelisib 0.079 | gandotinib -0.105 | tozasertib -0.024 | [4] -0.067 | doramapimod 0
active: ispinesib -0.331

STAT5B (UniProt P51692)
inactive: [1] 0.119 | crizotinib -0.353 | [2] -0.037 | [3] -0.014 | duvelisib -0.164 | gandotinib -0.209 | tozasertib 0.129 | [4] 0.097 | doramapimod -0.09 | ispinesib -0.082
